The whole screen tested about 31,000 sequences, of which about 1,400 (4.5%) were called active. The entries come from a sample that favours actives as a whole. A number with no mark means an inactive call.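 The calls were made as follows: active = median seed-adjusted z-score above 1 or below -1; inactive = the rest.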

The nature of this assay: Novel Modifiers of Survival Motor Neuron (SMN) Protein: Gene Identification via Genome-wide siRNA Screen.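 Also: luminescence tracks full-length SMN protein made from the SMN2 reporter.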 To be noted: HEK293T SMN2-luciferase reporter, siRNA knockdown, 72 h; actives lie on both sides. In outline:
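Luciferase signal, proportional to full-length SMN made from an SMN2 cDNA reporter in stable HEK293T cells, was read 72 h after siRNA reverse transfection. Values were expressed as MAD scores after non-targeting-control normalization and log10 conversion; seed analysis flagged off-targets.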
For the sequence CUUUAUGACUUAGAGUUAATT against BAAT, the median seed-adjusted z-score is 0.641.
Regarding CCUCAUGCCUUAAUGAUCATT against ZNF561, the median seed-adjusted z-score is -0.00904.
CUGCAAGACUUGGAGCUAATT against HDLBP: the median seed-adjusted z-score is -1.18 (active).
The result for CCUUGUCUGUGCUCAAGUATT against USP35 reads -0.219.
For the sequence CCAUUGUUCCAGACUUCUUTT against CMBL, the median seed-adjusted z-score is 0.
For the sequence GCUACAGUCUCUACCCUGATT against BARX1, the median seed-adjusted z-score was 1.63 (active).
Consider UGCUCUACAUCAACCCUGATT against FSHR, for which the median seed-adjusted z-score was -0.462.
The result for ACACCUCUCCGGACACCAATT against IRF3 reads 0.0117.
The result for AGUUGUAAAUUUACAAAGATT against UNC119 reads 0.171; that for CAUCGAAUCCUUACCCGAATT against AASDHPPT, 0.64.
In the case of UCUGCUAACCUGAAAGUAATT against CARD8, the median seed-adjusted z-score is 0.115.
For CCUCUAACAUUGGUUCCAATT against XPNPEP1, the median seed-adjusted z-score is -1.5 (active).
The result for GGAAGAAGGUAUUCCGUAUTT against CHD5 reads -0.195; that for AGACACCUCCUAGGACUAUTT against MZF1, 0.215; that for GCAGGUUCCUUAUCUGUCATT against BIRC5, 0.0236.
Take GGUCCUAAGUUUGAAGUCATT against FRMPD2: the median seed-adjusted z-score was -0.329.
Turning to GCUCGUAGUUGGGAUAACATT against FRAP1, the median seed-adjusted z-score is -1.02 (active).
In the case of GCUACAACUGGAUAAGGAATT against FTSJ1, the median seed-adjusted z-score was 0.0774.
Take CCCUUCUUGUUUACAUGAATT against SLC25A43: the median seed-adjusted z-score was 0.
Take CCCAGAGCUUCAAAGUGUATT against HSD17B1: the median seed-adjusted z-score was -0.569.
As for GCGUUAUCCUCGUACCUUUTT against STC2, the median seed-adjusted z-score is -0.00039.
CAAGAAUUCCGAUUUCCAATT against GNGT2: the median seed-adjusted z-score is -0.289.
As for GCGUGUUCGUGCACGUCUATT against MOBKL2A, the median seed-adjusted z-score is 0.268.
For the sequence GGAAUGGACUCAGUGAUCATT against PFTK1, the median seed-adjusted z-score was 0.088.
Take GAAACAACUUGAUUUCGAATT against PCDHB8: the median seed-adjusted z-score was 1.15 (active).
In the case of CCGAUCAAGUGAACAUAGATT against AKAP4, the median seed-adjusted z-score was 0.116.
The result for GGAGGAAUCUUGGUCCUUATT against SLC11A2 reads -0.157.
Turning to GCAGCUAUUUGUCUCCGAATT against USP43, the median seed-adjusted z-score is 0.
Take GUGAGACAGUUGACCGAGATT against SLC26A2: the median seed-adjusted z-score is -1.25 (active).
Consider AGAGUGGAUUUGUACCAAATT against RAB39B, for which the median seed-adjusted z-score was 0.485.
The result for CCUACGUUUUUAUUAUCUUTT against SLC2A14 reads -1.09 (active); that for CGGUAAAUGUCACUCGUGATT against PRKG1, 0.
With CAGGAGUGAUUAAACGGUUTT against GNAI3, the median seed-adjusted z-score is 0.0656.
In the case of CACUCAACAUUACAGAUUUTT against ZNF514, the median seed-adjusted z-score is 0.125.
For the sequence GGAGAUAGAACCUUCCAGATT against HLA-B, the median seed-adjusted z-score is -0.355.
Regarding CGUGUAUUCUUUCACUAAUTT against MFSD1, the median seed-adjusted z-score was -0.0833.
For the sequence GGAACACUAUGAUGAGUUUTT against U2AF1, the median seed-adjusted z-score is 2.08 (active).
For GAGAAUAUCUGGAACCAGUTT against BDKRB1, the median seed-adjusted z-score was 0.448.
As to GUAUGCUCCCGAUCAAGUATT against APOBEC3A, the median seed-adjusted z-score is 0.467.
As for UGAAUUUCGUAGUUCCAUATT against CNOT8, the median seed-adjusted z-score was 0.375.
With GAAUCACCAGCUAAACUAUTT against STARD6, the median seed-adjusted z-score is 0.0605.
Consider GGAACUUACUACAACUCCATT against TMPRSS6, for which the median seed-adjusted z-score was 1.29 (active).
The value for GCAAAACACCAGAACGAGATT against TESSP2 was 0.419.
Turning to CCUUGUUUAUCAUAAGGGATT against ZNF613, the median seed-adjusted z-score is -0.189.
On to CCAGUGAUGUAAGUUCUUATT against GCG, for which the median seed-adjusted z-score is -1.18 (active).
Take CCUCGAUUCCAUUAUCAUUTT against RECQL4: the median seed-adjusted z-score is 0.475.
Regarding GAGAAACUAGAAUACAGAATT against ADPRH, the median seed-adjusted z-score is -0.406.
Regarding GGCUUAAACUUAGAGUCAATT against MYLIP, the median seed-adjusted z-score is 0.652.
In the case of GUACCUCAAUUUAAUAUCUTT against UGCGL2, the median seed-adjusted z-score was -0.456.
Consider ACAGCGAGGUCAAAAGAAATT against HSD11B1, for which the median seed-adjusted z-score was -0.174.
As to GGAAGCUCCUUGUCAAGAUTT against MECP2, the median seed-adjusted z-score was -0.332.
For the sequence GGGUCACAGAGGUCGAUAUTT against PDILT, the median seed-adjusted z-score is -0.0994.
With GCUAUUUGCUGGCUACAAATT against POLR2J3, the median seed-adjusted z-score is -5.42 (active).
As to CCAUCGCCUUGAAGGAGAATT against RNF31, the median seed-adjusted z-score was -0.687.
Take GACUGAUGCUUUGACUGAATT against NPTX2: the median seed-adjusted z-score was 0.0558.
CGCUAUCCCAAUCGCUUUATT against CYB5R1: the median seed-adjusted z-score was 0.
Regarding GGGCAACUCUUCAUCUACATT against SLC5A10, the median seed-adjusted z-score is 0.669.
The result for CUCCUAAAGUGCAUCGCAATT against GUF1 reads 0.119.
With GGACUUGAGAGAUCUCUUUTT against DAB1, the median seed-adjusted z-score is 0.307.
Regarding GGGAAGCACUGGUCGAAGATT against DTD1, the median seed-adjusted z-score is -1.58 (active).
For CAUCAUUACCAGAGCUACATT against RLN1, the median seed-adjusted z-score is 0.0637.
On to CUACGAGAAUAAUUCGGAATT against THOC1, for which the median seed-adjusted z-score is -3.04 (active).
On to GCAAGCGAGUCAACACCAATT against DRD2, for which the median seed-adjusted z-score is -0.0273.
For GCAAAGGCCUUGUACGUCATT against USP10, the median seed-adjusted z-score is 0.182.
Take ACAGAUCCAUUUUUAGGGATT against PKIG: the median seed-adjusted z-score was 0.0916.
Consider CCACGAUCGUUCACAAGGATT against KCTD4, for which the median seed-adjusted z-score is 0.649.
Take CCAAAAGAAUAUCCGCUAATT against NLK: the median seed-adjusted z-score was 0.256.
For UGACUGCGGAUAUAACUGATT against LMAN2, the median seed-adjusted z-score was -0.0921.
Consider GCAGACCACCUGAAUAUGATT against TRO, for which the median seed-adjusted z-score is 2.04 (active).
The value for GGCACGUCCUGUUACACCATT against LMO4 was -0.067; that for CUAAUUUACUAUUACGCUUTT against F2R was -0.392.
CGGAGAAGAUGUUCGCCGATT against SIL1: the median seed-adjusted z-score was 0.0292.
Turning to GGAUUAUCUCCUCAUUACATT against MCF2L2, the median seed-adjusted z-score is -0.465.
With GCAAUUACAUGAGCGAGCATT against PLK1, the median seed-adjusted z-score was -2.57 (active).
GAGACCUAAUGUUUCAUAUTT against PRKCI: the median seed-adjusted z-score is 0.386.
In the case of AGAAGAUCGGAAUUCUUUATT against RGPD5, the median seed-adjusted z-score is -0.0931.
With CAUUCGUUCUUACAAGGAATT against FMNL3, the median seed-adjusted z-score was 0.481.
On to GCAAUUCCAUGAUAAGGAATT against MMP20, for which the median seed-adjusted z-score was 0.0623.
For GAGAAGAUCUGGAACUCAUTT against CRAT, the median seed-adjusted z-score was -1.42 (active).
In the case of GAAGAAUACAAACAGCAAUTT against CRCP, the median seed-adjusted z-score is 0.
Take CGUGGGAUGCUCAAAGAUATT against EZR: the median seed-adjusted z-score was 0.0344.
As to GAGCAGUACUGGGAAGAGATT against CARD14, the median seed-adjusted z-score was -0.104.
On to GGCUAUAUCGUCACAAUGATT against ABCA4, for which the median seed-adjusted z-score was -1.09 (active).
Regarding GGCAAACGAGUGUGCUUCATT against FAM47B, the median seed-adjusted z-score was -0.0631.
In the case of GAUGAGUGCUGCUUCCGGATT against IGF1, the median seed-adjusted z-score is 0.559.
The value for UCAGUUACCUGCAUACCAATT against AEBP1 was -0.0536.
For the sequence CUACCGGGCUGACCUCAAATT against GPR153, the median seed-adjusted z-score is -1.08 (active).
Regarding GGGUACAAGUUACCUAAUATT against TDRD6, the median seed-adjusted z-score is 0.
The result for GGAACAGGCUAUCAGAACATT against TTC8 reads 0.
The value for GAAUUCACUUCAGAGCAAUTT against LMO4 was -0.067.
The value for GAGCCUCCUCAAAUCCAAATT against SERPING1 was -0.244; that for GACUCUCUACCAUGGAUUUTT against SLC25A42 was -1.02 (active).
For the sequence GAGCACGACUGAAAAUGUATT against PTS, the median seed-adjusted z-score was -0.103.
The result for GCUUUACCUUGGACCUGAATT against MPL reads -0.0153; that for CAAAGGUUAUUCUGCAUAUTT against CTSO, 0.322; that for CCUUCUAAUUCGCAAGGUATT against REL, -0.358.
As to CCAGAAGCGAAUCACCACATT against POLR2F, the median seed-adjusted z-score is -3.52 (active).
Consider GCCGCCAAGUAAAGCCUUATT against HSPB1, for which the median seed-adjusted z-score was 0.693.
For CAGAGAAACGAGUCUUUAATT against ST6GALNAC5, the median seed-adjusted z-score was -0.0321.
As for GGAAUGUGCUGGUCGGAGATT against TIE1, the median seed-adjusted z-score was 0.0629.
Regarding CCAAAAUUGAAGUAAUAGATT against GTF2E2, the median seed-adjusted z-score was -1.32 (active).
In the case of GGUUUGAAGGGUUGACUCATT against STK38L, the median seed-adjusted z-score was 0.079.
As to GAGCAUUUGUGCGCAAGUUTT against NRP2, the median seed-adjusted z-score was 0.477.
The value for GUAUCACUCUUAGAAUCCATT against GP1BA was 0.0803; that for GCAACUUCGUGAGAUUACATT against COLEC12 was -1.04 (active); that for CCACGGCACAUGGAACUAATT against SLC7A14 was 0.132.
The result for GCAUCCUUACAGCACUGCATT against XRCC3 reads 0.332; that for GCAGCUCUGAGAACGGCAATT against ARHGEF1, -0.0658; that for GAACCAUACAUACUACAGATT against WDR31, 0.796.

The values are drawn from PubChem BioAssay AID1347426 (Functional Genomics Laboratory (NCATS/FGL), 2020).
